Measurements from PubChem BioAssay AID1159580 (chemical genetic matrix, 2015).
The whole screen tested about 5,500 compounds, of which about 2,000 (36%) were called active. Inconclusive results (about 18%) are left out. Rule as the data show it: active = normalized growth mostly below about 0.91 (no sharp cut-off); inconclusive = no clear call, values can overlap the other calls; inactive = mostly above about 0.92. The list shows a part of the results.

Assay: chemical genetic growth profiling, strain panel (AID 1159580);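 also: tested at 20 µM; growth read once vehicle control cultures reached saturation at 30 °C; 1 = growth at the plate median or of vehicle wells; lower values mean less growth of the strain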
Settings: S. cerevisiae deletion strains, growth OD

Measured: normalized growth

Cc1nc2sccn2c(=O)c1CCN1CCC(=C(c2ccccc2)c2ccc(F)cc2)CC1
inactive: locus YAL013W, strain DEP1, hits give low values 0.965 | locus YAL040C, strain CLN3, hits give low values 0.99 | locus YCL061C, strain MRC1 (second series), hits give low values 0.993 | locus YDR150W, strain NUM1, hits give low values 0.995 | locus YDR363W, strain ESC2, hits give low values 0.985 | locus YJR075W, strain HOC1, hits give low values 1.01 | locus YMR263W, strain SAP30, hits give low values 0.992 | locus YNL175C, strain NOP13, hits give low values 1.04 | locus YNL197C, strain WHI3, hits give low values 1.05 | locus YNL224C, strain SQS1, hits give low values 1.02 | locus YNL322C, strain KRE1, hits give low values 0.956 | locus YPL241C, strain CIN2, hits give low values 0.992
